In article PMC7862700, “An all-to-all approach to the identification of sequence-specific readers for epigenetic DNA modifications on cytosine”:

Legend:
Assay in all cases: DAPPL (digital affinity profiling via proximity ligation, sequencing); 10 mM Tris-HCl pH 7.5, 50 mM NaCl, 1 mM DTT, 4% glycerol, room temperature, 30 min; GST-TFs on glutathione beads, 16-mer random dsDNA library, 0.1% formaldehyde crosslink after washing; high values mean tight binding
Conditions in all cases: protein: recombinant; tags: N-terminal GST; dsDNA, one strand shown
FLI1 = biological target: T1, FLI1 (Homo sapiens, UniProt Q01543 1-452)
T1 sequence: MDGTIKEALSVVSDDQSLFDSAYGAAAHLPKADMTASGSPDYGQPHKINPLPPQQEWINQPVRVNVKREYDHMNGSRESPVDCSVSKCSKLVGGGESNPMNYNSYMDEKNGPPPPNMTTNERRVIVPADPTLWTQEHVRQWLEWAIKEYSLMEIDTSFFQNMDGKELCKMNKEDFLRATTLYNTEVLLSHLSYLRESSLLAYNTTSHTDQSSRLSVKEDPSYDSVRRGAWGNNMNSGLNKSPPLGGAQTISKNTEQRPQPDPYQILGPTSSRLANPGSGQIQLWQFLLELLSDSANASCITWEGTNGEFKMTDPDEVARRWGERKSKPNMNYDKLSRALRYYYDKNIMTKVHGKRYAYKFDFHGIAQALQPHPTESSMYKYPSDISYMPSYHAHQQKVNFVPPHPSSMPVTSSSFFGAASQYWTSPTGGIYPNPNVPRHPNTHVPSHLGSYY
Procedure, shortened: (§1)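 Sequencing on an Illumina NextSeq500 followed washing, crosslinking with 0.1% formaldehyde, proximity ligation (BsaI/T4 ligase, 1 h, 37 °C) and PCR amplification of pools that had been incubated for 30 min at room temperature with 200 nmole of a random double-stranded 16-mer DNA library in Tris/NaCl/DTT/glycerol buffer. Each pool held DNA-barcoded human transcription factors, expressed in yeast as GST fusions and captured on glutathione beads, plus a tag-only sample. Binding signal is a hexamer's read frequency for a factor divided by its frequency in the tag-only sample.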

GABPA = biological target: T2, GABPA (Homo sapiens, UniProt Q06546 1-454)
T2 sequence: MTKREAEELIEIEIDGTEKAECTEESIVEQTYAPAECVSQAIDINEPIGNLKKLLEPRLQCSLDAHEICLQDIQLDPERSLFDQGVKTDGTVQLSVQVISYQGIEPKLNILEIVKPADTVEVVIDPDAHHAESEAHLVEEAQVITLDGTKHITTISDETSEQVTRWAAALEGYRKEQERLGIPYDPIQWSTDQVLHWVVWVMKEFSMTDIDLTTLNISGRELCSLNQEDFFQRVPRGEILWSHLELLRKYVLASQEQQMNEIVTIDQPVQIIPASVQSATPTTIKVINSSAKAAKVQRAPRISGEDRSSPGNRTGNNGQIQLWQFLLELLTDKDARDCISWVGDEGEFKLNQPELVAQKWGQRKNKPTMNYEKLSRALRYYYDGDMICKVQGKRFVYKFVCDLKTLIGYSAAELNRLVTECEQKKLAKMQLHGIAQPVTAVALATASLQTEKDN
Procedure, shortened: as §1

EHF = biological target: T3, EHF (Homo sapiens, UniProt Q9NZC4 1-300)
T3 sequence: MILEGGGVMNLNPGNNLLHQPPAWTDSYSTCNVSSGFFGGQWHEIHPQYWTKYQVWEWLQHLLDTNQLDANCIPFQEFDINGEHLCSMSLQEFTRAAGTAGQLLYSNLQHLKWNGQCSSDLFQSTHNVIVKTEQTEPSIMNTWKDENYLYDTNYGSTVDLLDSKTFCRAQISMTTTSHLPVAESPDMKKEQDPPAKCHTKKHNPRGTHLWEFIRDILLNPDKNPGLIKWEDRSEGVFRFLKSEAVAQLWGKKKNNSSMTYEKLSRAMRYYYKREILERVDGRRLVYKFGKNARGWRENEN
Procedure, shortened: as §1

ELK3 = biological target: T4, ELK3 (Homo sapiens, UniProt P41970 1-407)
T4 sequence: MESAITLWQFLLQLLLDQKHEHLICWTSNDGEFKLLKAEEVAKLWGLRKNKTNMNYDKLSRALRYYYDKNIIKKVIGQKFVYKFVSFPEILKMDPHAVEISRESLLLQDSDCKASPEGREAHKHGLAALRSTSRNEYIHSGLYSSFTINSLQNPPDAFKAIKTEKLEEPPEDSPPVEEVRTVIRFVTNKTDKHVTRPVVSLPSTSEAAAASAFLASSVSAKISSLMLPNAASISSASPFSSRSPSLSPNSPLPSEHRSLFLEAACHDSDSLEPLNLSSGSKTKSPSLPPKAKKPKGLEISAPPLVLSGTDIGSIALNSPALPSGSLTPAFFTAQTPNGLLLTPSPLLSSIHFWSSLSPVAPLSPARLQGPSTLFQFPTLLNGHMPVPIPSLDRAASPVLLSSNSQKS
Procedure, shortened: as §1

ETV5 = ETV5 (Homo sapiens, UniProt P41161 1-510)
Procedure, shortened: as §1

SPIC = biological target: T5, SPIC (Homo sapiens, UniProt Q8N5J4 1-248)
T5 sequence: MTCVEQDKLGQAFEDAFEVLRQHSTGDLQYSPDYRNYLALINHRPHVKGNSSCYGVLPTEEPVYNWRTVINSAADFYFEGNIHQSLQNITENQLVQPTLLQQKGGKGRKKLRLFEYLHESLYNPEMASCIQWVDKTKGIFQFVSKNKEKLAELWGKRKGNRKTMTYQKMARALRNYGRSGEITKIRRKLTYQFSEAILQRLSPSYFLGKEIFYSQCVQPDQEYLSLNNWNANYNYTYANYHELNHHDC
Procedure, shortened: as §1

ERF = biological target: T6, ERF (Homo sapiens, UniProt P50548 1-548)
T6 sequence: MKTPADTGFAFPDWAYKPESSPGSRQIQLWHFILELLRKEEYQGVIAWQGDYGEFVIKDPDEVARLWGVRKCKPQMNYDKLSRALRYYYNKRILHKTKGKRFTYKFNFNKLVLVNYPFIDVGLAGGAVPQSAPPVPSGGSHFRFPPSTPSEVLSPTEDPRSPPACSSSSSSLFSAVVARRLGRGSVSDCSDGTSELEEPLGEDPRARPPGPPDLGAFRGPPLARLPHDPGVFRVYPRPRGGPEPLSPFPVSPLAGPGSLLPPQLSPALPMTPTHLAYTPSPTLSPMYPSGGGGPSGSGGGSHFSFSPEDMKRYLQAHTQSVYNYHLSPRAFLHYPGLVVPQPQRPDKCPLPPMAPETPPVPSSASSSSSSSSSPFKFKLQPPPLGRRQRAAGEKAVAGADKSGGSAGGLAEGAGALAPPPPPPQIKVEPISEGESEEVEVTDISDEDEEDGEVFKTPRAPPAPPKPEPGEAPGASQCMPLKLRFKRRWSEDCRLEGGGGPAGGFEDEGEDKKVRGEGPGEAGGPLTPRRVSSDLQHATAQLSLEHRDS
Procedure, shortened: as §1

ELF1 = ELF1 (Homo sapiens, UniProt P32519 1-619)
Procedure, shortened: as §1

SPI1 = SPI1 (Homo sapiens, UniProt P17947 1-270)
Procedure, shortened: as §1

SPIB = SPIB (Homo sapiens, UniProt Q01892 1-262)
Procedure, shortened: as §1

ETV3L = biological target: T7, ETV3L (Homo sapiens, UniProt Q6ZN32 1-361)
T7 sequence: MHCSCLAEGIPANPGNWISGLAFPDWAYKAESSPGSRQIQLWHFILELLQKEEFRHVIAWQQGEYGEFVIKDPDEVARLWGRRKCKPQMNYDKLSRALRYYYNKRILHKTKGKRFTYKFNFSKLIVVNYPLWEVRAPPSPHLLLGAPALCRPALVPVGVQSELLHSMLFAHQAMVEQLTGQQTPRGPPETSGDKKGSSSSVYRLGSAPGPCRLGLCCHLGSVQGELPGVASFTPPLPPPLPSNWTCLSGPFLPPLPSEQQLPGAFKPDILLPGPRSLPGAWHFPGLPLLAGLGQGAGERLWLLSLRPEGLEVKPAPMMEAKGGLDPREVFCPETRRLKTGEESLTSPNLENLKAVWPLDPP
Procedure, shortened: as §1

ETS2 = biological target: T8, ETS2 (Homo sapiens, UniProt P15036 1-469)
T8 sequence: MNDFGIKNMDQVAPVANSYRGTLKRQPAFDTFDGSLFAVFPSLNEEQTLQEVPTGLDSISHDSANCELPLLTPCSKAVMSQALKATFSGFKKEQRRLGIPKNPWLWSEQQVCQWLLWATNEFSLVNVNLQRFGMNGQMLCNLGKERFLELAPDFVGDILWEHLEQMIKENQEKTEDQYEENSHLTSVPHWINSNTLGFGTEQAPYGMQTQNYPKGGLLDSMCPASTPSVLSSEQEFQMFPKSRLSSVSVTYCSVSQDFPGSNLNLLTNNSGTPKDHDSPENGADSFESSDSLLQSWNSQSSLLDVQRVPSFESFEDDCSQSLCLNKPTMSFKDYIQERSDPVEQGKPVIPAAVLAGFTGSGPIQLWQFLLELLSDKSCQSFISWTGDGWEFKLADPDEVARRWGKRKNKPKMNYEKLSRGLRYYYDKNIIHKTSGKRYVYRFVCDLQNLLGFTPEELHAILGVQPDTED
Procedure, shortened: as §1

SPDEF = biological target: T9, SPDEF (Homo sapiens, UniProt O95238 1-335)
T9 sequence: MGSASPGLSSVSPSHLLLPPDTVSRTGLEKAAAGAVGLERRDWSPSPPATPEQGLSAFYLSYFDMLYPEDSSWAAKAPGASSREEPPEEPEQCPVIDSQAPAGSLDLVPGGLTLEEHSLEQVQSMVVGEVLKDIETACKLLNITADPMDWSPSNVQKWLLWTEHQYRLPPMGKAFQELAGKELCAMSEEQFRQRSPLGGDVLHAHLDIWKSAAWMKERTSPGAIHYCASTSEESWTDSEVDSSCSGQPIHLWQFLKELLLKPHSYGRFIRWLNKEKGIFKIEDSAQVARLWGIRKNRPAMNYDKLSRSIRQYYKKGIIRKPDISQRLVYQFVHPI
Procedure, shortened: as §1

ETV6 = ETV6 (Homo sapiens, UniProt P41212 1-452)
Procedure, shortened: as §1

ELK1 = biological target: T10, ELK1 (Homo sapiens, UniProt P19419 1-428)
T10 sequence: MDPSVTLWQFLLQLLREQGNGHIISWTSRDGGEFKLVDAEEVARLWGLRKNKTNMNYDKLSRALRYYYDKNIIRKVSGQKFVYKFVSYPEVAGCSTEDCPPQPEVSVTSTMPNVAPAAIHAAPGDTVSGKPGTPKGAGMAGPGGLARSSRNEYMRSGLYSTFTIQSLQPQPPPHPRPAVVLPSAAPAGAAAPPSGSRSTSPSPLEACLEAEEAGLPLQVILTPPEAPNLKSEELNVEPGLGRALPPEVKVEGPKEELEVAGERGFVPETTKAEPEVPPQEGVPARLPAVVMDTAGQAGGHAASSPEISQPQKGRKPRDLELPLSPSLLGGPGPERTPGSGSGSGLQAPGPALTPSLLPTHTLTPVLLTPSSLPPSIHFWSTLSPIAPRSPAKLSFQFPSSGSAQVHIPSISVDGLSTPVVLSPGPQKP
Procedure, shortened: as §1

FEV = biological target: T11, FEV (Homo sapiens, UniProt Q99581 1-238)
T11 sequence: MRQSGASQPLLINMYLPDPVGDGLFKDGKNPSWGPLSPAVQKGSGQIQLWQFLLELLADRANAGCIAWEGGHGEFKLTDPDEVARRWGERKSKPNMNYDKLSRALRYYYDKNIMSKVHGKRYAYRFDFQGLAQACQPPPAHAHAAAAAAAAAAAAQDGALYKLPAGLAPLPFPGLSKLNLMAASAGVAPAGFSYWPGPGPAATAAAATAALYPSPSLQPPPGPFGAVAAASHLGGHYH
Procedure, shortened: as §1

ETV1 = ETV1 (Homo sapiens, UniProt P50549 1-477)
Procedure, shortened: as §1

ETV3 = biological target: T12, ETV3 (Homo sapiens, UniProt P41162-2 1-143)
T12 sequence: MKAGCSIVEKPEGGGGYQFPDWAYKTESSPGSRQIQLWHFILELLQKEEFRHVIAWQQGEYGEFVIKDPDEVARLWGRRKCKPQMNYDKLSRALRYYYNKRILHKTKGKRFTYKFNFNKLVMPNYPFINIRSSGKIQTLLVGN
Procedure, shortened: as §1

ETV5, sequence (P41161 whole entry): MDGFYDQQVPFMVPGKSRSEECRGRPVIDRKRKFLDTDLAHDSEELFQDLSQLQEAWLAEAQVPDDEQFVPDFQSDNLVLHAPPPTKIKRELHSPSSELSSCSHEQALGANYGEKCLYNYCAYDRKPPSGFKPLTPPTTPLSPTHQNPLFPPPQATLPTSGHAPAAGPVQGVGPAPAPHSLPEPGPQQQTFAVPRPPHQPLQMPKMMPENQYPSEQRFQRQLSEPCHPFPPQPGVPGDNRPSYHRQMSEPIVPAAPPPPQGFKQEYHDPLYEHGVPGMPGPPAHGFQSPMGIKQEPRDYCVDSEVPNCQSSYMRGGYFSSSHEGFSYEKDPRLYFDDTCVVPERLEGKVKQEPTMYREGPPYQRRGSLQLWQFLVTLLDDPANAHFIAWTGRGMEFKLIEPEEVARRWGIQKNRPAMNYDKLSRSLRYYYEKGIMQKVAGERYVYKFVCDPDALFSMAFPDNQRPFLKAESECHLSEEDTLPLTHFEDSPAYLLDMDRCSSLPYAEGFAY
ELF1, sequence (P32519 whole entry): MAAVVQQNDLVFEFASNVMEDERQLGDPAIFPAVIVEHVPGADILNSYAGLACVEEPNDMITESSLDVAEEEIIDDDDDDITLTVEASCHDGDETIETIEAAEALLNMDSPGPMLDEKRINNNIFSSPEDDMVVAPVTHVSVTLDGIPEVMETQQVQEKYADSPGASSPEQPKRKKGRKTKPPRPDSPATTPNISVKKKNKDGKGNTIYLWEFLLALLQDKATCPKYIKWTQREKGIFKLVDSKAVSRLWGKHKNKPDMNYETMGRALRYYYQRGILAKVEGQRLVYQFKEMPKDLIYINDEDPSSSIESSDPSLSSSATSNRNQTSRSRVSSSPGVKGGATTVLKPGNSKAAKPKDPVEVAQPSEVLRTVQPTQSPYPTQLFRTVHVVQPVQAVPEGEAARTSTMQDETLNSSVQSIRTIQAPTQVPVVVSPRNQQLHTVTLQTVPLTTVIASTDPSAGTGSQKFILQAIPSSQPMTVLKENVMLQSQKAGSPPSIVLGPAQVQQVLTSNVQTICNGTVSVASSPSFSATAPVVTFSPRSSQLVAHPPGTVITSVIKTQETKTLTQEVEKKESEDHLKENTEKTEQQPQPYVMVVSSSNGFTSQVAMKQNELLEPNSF
ETV6, sequence (P41212 whole entry): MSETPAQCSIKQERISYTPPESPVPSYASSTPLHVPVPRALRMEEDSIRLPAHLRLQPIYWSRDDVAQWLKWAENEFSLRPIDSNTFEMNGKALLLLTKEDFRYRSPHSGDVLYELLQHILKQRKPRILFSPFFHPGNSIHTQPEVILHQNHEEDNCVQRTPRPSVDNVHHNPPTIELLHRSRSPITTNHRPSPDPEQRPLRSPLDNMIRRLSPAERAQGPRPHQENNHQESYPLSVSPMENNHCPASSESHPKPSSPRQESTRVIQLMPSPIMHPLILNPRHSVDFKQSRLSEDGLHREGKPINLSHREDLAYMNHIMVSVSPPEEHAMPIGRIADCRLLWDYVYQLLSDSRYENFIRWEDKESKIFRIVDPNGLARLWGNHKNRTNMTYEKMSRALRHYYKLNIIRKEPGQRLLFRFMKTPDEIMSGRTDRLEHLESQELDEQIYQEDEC
SPIB, sequence (Q01892 whole entry): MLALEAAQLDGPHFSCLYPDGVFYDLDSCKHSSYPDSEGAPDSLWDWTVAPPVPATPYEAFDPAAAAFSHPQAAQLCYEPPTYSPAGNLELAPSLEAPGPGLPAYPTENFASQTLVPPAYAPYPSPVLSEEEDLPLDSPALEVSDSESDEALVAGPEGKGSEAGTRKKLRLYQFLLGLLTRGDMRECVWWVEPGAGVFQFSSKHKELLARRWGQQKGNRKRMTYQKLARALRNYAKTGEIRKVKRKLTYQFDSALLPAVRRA
ETV1, sequence (P50549 whole entry): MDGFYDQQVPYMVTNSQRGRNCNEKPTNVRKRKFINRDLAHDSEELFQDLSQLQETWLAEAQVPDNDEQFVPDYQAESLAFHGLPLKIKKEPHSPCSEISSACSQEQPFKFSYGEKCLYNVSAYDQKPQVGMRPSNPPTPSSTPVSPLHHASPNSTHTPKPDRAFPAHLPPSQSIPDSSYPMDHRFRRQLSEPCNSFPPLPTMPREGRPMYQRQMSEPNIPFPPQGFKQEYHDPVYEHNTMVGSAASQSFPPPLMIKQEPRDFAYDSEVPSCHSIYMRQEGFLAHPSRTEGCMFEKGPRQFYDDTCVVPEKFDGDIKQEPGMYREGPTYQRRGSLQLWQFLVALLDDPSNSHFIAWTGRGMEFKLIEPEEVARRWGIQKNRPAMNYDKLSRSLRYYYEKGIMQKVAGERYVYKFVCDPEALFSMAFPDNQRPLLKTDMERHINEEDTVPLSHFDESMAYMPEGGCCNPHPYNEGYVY

Row | Sequence | binding signal (FLI1) | binding signal (GABPA) | binding signal (EHF) | binding signal (ELK3) | binding signal (ETV5) | binding signal (SPIC) | binding signal (ERF) | binding signal (ELF1) | binding signal (SPI1) | binding signal (SPIB) | binding signal (ETV3L) | binding signal (ETS2) | binding signal (SPDEF) | binding signal (ETV6) | binding signal (ELK1) | binding signal (FEV) | binding signal (ETV1) | binding signal (ETV3)
1 | TGGGTA | 1.04 fold enrichment (6-mer frequency, TF over GST control) | 1.05 fold enrichment (6-mer frequency, TF over GST control) | 1.01 fold enrichment (6-mer frequency, TF over GST control) | 1.12 fold enrichment (6-mer frequency, TF over GST control) | 1.02 fold enrichment (6-mer frequency, TF over GST control) | 1.03 fold enrichment (6-mer frequency, TF over GST control) | 1.14 fold enrichment (6-mer frequency, TF over GST control) |  |  |  |  |  |  |  |  |  |  | 
2 | GTTATA | 1.12 fold enrichment (6-mer frequency, TF over GST control) |  |  | 1.06 fold enrichment (6-mer frequency, TF over GST control) | 1.04 fold enrichment (6-mer frequency, TF over GST control) | 1.15 fold enrichment (6-mer frequency, TF over GST control) | 1.03 fold enrichment (6-mer frequency, TF over GST control) | 1.03 fold enrichment (6-mer frequency, TF over GST control) | 1.01 fold enrichment (6-mer frequency, TF over GST control) | 1.03 fold enrichment (6-mer frequency, TF over GST control) | 1.06 fold enrichment (6-mer frequency, TF over GST control) | 1.06 fold enrichment (6-mer frequency, TF over GST control) | 1.03 fold enrichment (6-mer frequency, TF over GST control) | 1 fold enrichment (6-mer frequency, TF over GST control) |  |  |  | 
3 | ACTGTA | 1 fold enrichment (6-mer frequency, TF over GST control) | 1.03 fold enrichment (6-mer frequency, TF over GST control) | 1.11 fold enrichment (6-mer frequency, TF over GST control) | 1.04 fold enrichment (6-mer frequency, TF over GST control) | 1.08 fold enrichment (6-mer frequency, TF over GST control) | 1.24 fold enrichment (6-mer frequency, TF over GST control) |  | 1.08 fold enrichment (6-mer frequency, TF over GST control) | 1.09 fold enrichment (6-mer frequency, TF over GST control) |  | 1.01 fold enrichment (6-mer frequency, TF over GST control) |  | 1.02 fold enrichment (6-mer frequency, TF over GST control) | 1.03 fold enrichment (6-mer frequency, TF over GST control) | 1.09 fold enrichment (6-mer frequency, TF over GST control) | 1 fold enrichment (6-mer frequency, TF over GST control) | 1.02 fold enrichment (6-mer frequency, TF over GST control) | 1 fold enrichment (6-mer frequency, TF over GST control)
